Binding signal data for one sequence are collected here from paper PMC7862700, “An all-to-all approach to the identification of sequence-specific readers for epigenetic DNA modifications on cytosine”.

Holding throughout (assay): DAPPL (digital affinity profiling via proximity ligation, sequencing); 10 mM Tris-HCl pH 7.5, 50 mM NaCl, 1 mM DTT, 4% glycerol, room temperature, 30 min; GST-TFs on glutathione beads, 16-mer random dsDNA library, 0.1% formaldehyde crosslink after washing; high values mean tight binding
The target in one test is T1, FLI1 (Homo sapiens, UniProt Q01543 1-452).
T1 sequence: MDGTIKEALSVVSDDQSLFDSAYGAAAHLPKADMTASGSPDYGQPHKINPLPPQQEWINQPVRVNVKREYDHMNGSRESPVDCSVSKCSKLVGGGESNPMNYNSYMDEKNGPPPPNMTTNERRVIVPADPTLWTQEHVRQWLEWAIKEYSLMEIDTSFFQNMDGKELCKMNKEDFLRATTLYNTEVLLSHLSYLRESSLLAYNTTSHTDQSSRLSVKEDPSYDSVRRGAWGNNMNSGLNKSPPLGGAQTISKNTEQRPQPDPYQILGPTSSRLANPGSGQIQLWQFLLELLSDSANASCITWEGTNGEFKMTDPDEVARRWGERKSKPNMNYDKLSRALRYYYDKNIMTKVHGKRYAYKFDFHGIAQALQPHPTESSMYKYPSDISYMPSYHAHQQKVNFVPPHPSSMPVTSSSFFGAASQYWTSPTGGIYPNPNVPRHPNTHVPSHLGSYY
As to conditions: protein: recombinant; tags: N-terminal GST; dsDNA, one strand shown. The method, boiled down: (§1)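 After expression in yeast as GST fusions, human transcription factors were bound to glutathione beads, DNA-barcoded and mixed with a tag-only sample. The pools were incubated with 200 nmole of a 16-mer random double-stranded DNA library in Tris/NaCl/DTT/glycerol buffer (30 min, room temperature), washed and crosslinked with 0.1% formaldehyde. Proximity ligation with BsaI/T4 ligase ran for 1 h at 37 °C, before PCR amplification and sequencing on an Illumina NextSeq500. Binding signal is a hexamer's read frequency for a factor divided by its frequency for the tag-only sample.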

Another test addresses T2, ELK1 (Homo sapiens, UniProt P19419 1-428).
T2 sequence: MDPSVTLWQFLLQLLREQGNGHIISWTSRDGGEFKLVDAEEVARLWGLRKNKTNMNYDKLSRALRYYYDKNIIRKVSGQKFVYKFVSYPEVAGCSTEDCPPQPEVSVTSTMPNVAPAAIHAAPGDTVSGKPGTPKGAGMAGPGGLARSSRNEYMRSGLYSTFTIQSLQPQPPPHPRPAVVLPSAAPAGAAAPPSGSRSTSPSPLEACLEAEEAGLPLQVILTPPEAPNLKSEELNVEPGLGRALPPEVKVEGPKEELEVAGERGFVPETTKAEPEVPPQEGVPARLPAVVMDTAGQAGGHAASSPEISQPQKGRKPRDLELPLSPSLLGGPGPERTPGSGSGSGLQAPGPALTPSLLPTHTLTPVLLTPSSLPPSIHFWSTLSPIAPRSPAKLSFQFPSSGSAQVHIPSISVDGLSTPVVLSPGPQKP
As to conditions: protein: recombinant; tags: N-terminal GST; dsDNA, one strand shown. The essentials: as §1

The target of the next test is T3, GABPA (Homo sapiens, UniProt Q06546 1-454).
T3 sequence: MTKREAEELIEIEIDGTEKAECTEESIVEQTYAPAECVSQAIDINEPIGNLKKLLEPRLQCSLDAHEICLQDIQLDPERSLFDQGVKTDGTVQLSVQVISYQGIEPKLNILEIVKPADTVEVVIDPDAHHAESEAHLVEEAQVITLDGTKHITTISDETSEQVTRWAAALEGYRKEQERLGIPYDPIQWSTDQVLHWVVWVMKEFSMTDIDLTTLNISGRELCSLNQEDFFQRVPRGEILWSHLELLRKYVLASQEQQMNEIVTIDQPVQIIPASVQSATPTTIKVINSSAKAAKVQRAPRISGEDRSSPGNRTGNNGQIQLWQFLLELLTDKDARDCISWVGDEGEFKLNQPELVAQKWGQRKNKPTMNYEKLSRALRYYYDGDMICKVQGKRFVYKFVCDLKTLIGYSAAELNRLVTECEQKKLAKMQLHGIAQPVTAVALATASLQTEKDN
As to conditions: protein: recombinant; tags: N-terminal GST; dsDNA, one strand shown. The method, boiled down: as §1

The next test concerns the target T4, ERG (Homo sapiens, UniProt P11308 1-479).
T4 sequence: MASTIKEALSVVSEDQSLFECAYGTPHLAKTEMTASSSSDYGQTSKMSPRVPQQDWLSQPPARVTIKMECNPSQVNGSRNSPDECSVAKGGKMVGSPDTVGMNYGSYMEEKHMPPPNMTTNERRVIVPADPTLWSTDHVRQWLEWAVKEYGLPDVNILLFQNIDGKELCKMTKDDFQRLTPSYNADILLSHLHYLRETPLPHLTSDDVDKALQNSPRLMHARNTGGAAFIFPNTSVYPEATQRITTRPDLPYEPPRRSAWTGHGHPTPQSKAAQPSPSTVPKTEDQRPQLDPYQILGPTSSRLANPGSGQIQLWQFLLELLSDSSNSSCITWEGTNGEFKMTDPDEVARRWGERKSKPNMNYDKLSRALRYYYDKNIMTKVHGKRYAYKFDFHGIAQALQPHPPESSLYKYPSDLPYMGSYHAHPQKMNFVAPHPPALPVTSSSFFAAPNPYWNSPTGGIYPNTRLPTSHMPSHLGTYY
The settings on record: protein: recombinant; tags: N-terminal GST; dsDNA, one strand shown. The essentials:
as §1

A further test has as its target ELF1 (Homo sapiens, UniProt P32519 1-619). As to conditions: protein: recombinant; tags: N-terminal GST; dsDNA, one strand shown. The method, boiled down: as §1
The next test addresses T5, EHF (Homo sapiens, UniProt Q9NZC4 1-300).
T5 sequence: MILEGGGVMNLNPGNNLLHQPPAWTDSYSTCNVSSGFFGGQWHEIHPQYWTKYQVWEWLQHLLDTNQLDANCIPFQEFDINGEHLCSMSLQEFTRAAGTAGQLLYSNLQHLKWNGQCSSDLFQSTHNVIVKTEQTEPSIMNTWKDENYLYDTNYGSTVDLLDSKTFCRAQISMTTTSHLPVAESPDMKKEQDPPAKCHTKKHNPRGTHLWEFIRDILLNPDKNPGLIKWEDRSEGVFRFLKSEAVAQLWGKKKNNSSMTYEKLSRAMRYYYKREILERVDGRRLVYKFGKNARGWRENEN
As to conditions: protein: recombinant; tags: N-terminal GST; dsDNA, one strand shown. The method, boiled down: as §1

Another test concerns the target SPI1 (Homo sapiens, UniProt P17947 1-270). The settings on record: protein: recombinant; tags: N-terminal GST; dsDNA, one strand shown. The essentials:
as §1

In another test the target is SPIB (Homo sapiens, UniProt Q01892 1-262). The settings on record: protein: recombinant; tags: N-terminal GST; dsDNA, one strand shown. The method, boiled down:
as §1

In another test the target is T6, ELK3 (Homo sapiens, UniProt P41970 1-407).
T6 sequence: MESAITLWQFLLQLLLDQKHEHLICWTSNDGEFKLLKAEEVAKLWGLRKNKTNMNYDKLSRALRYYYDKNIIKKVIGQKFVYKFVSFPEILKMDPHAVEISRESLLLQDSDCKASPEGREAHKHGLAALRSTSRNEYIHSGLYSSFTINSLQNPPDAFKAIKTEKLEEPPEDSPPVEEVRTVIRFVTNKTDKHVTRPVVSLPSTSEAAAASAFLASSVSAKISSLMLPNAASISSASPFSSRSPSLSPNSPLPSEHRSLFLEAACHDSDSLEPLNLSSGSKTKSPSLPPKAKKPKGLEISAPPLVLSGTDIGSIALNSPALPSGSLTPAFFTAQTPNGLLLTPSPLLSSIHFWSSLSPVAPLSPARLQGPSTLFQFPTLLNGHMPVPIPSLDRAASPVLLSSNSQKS
As to conditions: protein: recombinant; tags: N-terminal GST; dsDNA, one strand shown. The essentials:
as §1

In a further test the target is T7, FEV (Homo sapiens, UniProt Q99581 1-238).
T7 sequence: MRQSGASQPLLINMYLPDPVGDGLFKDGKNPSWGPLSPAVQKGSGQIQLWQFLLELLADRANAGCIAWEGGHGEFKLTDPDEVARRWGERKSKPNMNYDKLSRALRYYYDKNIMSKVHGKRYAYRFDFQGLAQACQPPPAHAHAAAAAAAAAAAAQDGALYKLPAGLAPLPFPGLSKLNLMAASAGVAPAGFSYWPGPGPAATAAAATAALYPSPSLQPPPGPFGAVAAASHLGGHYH
As to conditions: protein: recombinant; tags: N-terminal GST; dsDNA, one strand shown. The essentials:
as §1

Another test has as its target ETV5 (Homo sapiens, UniProt P41161 1-510). As to conditions: protein: recombinant; tags: N-terminal GST; dsDNA, one strand shown. The method, boiled down: as §1
In another test the target is HSF1 (Homo sapiens, UniProt Q00613 1-529). As to conditions: protein: recombinant; tags: N-terminal GST; chain copies: 3; dsDNA, one strand shown. The essentials:
as §1

A further test has as its target T8, SPIC (Homo sapiens, UniProt Q8N5J4 1-248).
T8 sequence: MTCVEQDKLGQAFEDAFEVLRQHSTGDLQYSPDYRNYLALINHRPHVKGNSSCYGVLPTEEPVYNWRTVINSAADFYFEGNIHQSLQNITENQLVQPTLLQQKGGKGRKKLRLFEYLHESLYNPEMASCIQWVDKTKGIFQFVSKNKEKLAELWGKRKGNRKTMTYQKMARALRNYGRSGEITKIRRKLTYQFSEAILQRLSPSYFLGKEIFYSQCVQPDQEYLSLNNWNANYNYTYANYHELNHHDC
As to conditions: protein: recombinant; tags: N-terminal GST; dsDNA, one strand shown. The method, boiled down:
as §1

The target of a further test is ELF4 (Homo sapiens, UniProt Q99607 1-663). As to conditions: protein: recombinant; tags: N-terminal GST; dsDNA, one strand shown. The method, boiled down:
as §1

Another test concerns the target T9, ELK4 (Homo sapiens, UniProt P28324-2 1-405).
T9 sequence: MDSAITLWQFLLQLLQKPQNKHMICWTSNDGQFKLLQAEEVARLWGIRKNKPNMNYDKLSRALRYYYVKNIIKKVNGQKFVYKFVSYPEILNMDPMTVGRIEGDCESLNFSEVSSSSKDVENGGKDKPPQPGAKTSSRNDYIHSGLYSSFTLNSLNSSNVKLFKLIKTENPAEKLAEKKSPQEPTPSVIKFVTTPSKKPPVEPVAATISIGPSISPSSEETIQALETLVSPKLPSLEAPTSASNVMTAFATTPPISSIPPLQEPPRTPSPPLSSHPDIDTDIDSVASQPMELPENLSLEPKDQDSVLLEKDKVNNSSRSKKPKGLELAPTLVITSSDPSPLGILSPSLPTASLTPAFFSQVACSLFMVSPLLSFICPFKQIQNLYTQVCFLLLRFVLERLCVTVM
As to conditions: protein: recombinant; tags: N-terminal GST; dsDNA, one strand shown. The method, boiled down:
as §1

For the next test, the target named is T10, ETV2 (Homo sapiens, UniProt O00321 1-342).
T10 sequence: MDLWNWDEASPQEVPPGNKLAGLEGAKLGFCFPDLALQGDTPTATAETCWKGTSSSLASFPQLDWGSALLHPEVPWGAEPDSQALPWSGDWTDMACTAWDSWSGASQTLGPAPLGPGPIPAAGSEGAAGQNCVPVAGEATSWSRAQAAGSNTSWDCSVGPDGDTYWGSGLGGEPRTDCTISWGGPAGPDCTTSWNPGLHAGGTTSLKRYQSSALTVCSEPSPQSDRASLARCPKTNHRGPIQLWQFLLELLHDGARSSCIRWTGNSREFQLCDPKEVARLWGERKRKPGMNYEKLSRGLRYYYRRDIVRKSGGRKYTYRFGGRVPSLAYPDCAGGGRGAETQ
As to conditions: protein: recombinant; tags: N-terminal GST; dsDNA, one strand shown. The essentials: as §1

The target in another test is T11, ELF3 (Homo sapiens, UniProt P78545 1-371).
T11 sequence: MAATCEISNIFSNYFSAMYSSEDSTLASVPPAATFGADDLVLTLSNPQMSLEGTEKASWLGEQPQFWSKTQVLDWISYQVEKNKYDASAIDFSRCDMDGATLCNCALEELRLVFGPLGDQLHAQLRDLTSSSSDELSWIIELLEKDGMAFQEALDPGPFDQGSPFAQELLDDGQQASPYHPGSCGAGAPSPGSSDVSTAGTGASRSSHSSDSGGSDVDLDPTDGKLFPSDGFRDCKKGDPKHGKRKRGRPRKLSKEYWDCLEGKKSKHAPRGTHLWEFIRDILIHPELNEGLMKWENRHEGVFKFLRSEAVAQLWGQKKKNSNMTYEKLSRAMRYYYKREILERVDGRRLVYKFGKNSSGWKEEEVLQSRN
As to conditions: protein: recombinant; tags: N-terminal GST; dsDNA, one strand shown. The method, boiled down:
as §1

In another test the target is ETV1 (Homo sapiens, UniProt P50549 1-477). The settings on record: protein: recombinant; tags: N-terminal GST; dsDNA, one strand shown. The essentials: as §1
Sequence of ETV1 (P50549 whole entry): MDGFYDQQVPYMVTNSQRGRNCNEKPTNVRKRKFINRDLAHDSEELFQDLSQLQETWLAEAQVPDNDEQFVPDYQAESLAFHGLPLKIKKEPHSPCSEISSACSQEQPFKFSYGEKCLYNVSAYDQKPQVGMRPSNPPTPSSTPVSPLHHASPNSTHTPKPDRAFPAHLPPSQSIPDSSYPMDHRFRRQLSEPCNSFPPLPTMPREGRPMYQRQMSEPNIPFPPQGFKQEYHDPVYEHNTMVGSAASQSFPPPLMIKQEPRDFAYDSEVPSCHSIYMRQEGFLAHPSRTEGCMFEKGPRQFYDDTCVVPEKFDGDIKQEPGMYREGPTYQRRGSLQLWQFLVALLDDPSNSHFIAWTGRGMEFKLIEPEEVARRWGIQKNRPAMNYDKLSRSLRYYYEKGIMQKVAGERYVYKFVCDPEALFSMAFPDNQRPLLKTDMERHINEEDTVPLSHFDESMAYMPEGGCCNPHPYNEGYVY

Sequence of HSF1 (Q00613 whole entry): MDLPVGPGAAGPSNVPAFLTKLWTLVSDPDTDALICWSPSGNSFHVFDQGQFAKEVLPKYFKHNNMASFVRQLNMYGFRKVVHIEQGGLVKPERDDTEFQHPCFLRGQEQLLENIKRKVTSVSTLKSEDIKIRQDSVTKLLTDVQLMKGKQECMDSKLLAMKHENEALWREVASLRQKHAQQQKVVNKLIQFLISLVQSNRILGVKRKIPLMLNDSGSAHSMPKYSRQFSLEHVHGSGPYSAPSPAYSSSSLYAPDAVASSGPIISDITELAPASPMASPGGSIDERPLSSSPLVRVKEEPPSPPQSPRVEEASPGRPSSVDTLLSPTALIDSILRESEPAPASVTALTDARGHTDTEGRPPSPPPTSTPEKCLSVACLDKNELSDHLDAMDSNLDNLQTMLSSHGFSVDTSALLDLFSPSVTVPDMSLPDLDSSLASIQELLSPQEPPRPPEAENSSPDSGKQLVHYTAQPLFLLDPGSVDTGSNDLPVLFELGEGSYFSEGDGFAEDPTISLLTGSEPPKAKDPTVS
Sequence of SPIB (Q01892 whole entry): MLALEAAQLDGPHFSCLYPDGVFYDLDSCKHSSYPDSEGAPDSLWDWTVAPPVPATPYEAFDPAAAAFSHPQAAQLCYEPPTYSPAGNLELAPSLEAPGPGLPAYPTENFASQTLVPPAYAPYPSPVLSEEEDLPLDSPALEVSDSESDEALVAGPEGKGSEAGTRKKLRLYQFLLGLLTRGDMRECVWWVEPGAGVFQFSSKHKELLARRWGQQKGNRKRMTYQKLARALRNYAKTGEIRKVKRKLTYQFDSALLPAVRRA
Sequence of ELF4 (Q99607 whole entry): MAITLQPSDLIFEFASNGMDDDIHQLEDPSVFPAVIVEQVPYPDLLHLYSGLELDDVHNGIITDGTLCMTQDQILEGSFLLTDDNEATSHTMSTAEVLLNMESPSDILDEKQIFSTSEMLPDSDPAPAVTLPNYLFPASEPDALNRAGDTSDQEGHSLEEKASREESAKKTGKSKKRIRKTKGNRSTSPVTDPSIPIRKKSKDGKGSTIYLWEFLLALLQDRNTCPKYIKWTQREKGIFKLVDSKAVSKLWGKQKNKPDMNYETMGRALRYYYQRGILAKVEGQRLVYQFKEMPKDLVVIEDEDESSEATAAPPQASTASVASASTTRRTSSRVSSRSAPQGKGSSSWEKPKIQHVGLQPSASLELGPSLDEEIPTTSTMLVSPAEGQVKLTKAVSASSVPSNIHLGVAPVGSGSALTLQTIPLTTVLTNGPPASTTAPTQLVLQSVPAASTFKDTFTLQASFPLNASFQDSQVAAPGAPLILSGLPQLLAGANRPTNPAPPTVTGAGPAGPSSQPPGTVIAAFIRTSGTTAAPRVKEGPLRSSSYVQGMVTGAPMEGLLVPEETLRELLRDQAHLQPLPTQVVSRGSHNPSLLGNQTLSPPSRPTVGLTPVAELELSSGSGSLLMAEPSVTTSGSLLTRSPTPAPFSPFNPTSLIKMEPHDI
Sequence of ELF1 (P32519 whole entry): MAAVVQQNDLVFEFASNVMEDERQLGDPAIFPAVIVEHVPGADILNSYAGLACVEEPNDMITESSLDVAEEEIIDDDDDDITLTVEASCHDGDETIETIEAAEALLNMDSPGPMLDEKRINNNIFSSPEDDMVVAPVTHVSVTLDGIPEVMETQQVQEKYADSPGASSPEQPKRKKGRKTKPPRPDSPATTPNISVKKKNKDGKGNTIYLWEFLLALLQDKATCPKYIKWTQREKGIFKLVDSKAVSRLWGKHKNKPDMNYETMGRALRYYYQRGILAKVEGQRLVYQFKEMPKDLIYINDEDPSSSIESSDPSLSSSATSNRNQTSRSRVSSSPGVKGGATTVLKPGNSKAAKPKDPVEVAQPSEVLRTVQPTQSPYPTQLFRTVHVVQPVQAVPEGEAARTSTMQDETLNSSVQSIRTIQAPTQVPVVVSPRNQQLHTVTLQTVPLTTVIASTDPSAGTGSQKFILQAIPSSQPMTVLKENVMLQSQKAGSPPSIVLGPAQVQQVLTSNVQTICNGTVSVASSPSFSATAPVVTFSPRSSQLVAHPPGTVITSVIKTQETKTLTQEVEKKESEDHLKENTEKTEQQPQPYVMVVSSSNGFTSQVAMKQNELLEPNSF
Sequence of ETV5 (P41161 whole entry): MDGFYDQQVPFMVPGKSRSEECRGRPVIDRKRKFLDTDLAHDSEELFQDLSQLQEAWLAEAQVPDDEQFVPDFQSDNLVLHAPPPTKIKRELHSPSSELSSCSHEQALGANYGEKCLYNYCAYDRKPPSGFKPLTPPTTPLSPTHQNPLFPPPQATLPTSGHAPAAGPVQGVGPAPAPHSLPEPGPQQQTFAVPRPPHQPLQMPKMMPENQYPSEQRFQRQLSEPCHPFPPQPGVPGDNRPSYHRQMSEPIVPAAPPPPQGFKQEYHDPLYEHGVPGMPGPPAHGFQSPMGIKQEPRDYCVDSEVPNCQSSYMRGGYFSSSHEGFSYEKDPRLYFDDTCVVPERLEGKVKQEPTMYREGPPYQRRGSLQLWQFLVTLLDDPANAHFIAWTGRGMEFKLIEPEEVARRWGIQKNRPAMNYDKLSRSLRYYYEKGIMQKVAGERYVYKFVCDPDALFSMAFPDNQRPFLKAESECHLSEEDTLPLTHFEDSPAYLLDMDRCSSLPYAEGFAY

In the case of GAAATG, the binding signal is 1.52 fold enrichment (6-mer frequency, TF over GST control) in the test with FLI1; 1.61 fold enrichment (6-mer frequency, TF over GST control) with ELK1; 1.55 fold enrichment (6-mer frequency, TF over GST control) in the test with GABPA; 1.73 fold enrichment (6-mer frequency, TF over GST control) in the test with ERG; 1.54 fold enrichment (6-mer frequency, TF over GST control) with ELF1; 1.65 fold enrichment (6-mer frequency, TF over GST control) with EHF. Besides, the binding signal in the test with SPI1 was 1.67 fold enrichment (6-mer frequency, TF over GST control); with SPIB, 1.6 fold enrichment (6-mer frequency, TF over GST control); with ELK3 it was 1.6 fold enrichment (6-mer frequency, TF over GST control); with FEV, 1.77 fold enrichment (6-mer frequency, TF over GST control); with ETV5, 1.7 fold enrichment (6-mer frequency, TF over GST control); in the test with HSF1, 1.1 fold enrichment (6-mer frequency, TF over GST control). Also, the binding signal with SPIC is 1.56 fold enrichment (6-mer frequency, TF over GST control); with ELF4, 1.49 fold enrichment (6-mer frequency, TF over GST control); with ELK4 it was 1.65 fold enrichment (6-mer frequency, TF over GST control); in the test with ETV2, 1.55 fold enrichment (6-mer frequency, TF over GST control); with ELF3 it was 1.78 fold enrichment (6-mer frequency, TF over GST control); with ETV1 it was 1.58 fold enrichment (6-mer frequency, TF over GST control).
